T cruzi growth-1: T. cruzi intracellular proliferation inhibitors, primary screen, cell-based, beta-gal Tulahuen parasites, NIH3T3 host, luminescence; AID 624255, 2012; actives 5.9% (n = 77,000); inhibition, % at 8.34 µM; T. cruzi beta-gal in NIH3T3, GalScreen luminescence, 90 h;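 active = mean inhibition above about 93%, with at least 55% of replicates each passing it, limit read from the data, passing the limit was not always enough; inconclusive = only one of those two conditions holds; inactive = neither condition holds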
Pf Dd2 growth: P. falciparum Dd2 growth inhibitors, primary screen, SYBR Green fluorescence, single dose replicates. 72 h; hits give low values. AID 1159554, 2015. activity change, % at 10 µM. actives 2.3% (n = 94,000); in the data active = activity change below about -80%; inconclusive = no clear call, values can overlap the other calls
C diff growth: C. difficile growth inhibitors, primary screen, HTS | Clostridium difficile clinical isolate growth, OD600, 24 h; hits give low values | growth activity, negative = inhibition, % at 16 µg/mL (by protocol) | actives 0.25% (n = 86,000);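 active = mean growth activity at or below -80% and every replicate also at or below -80%; inconclusive = mean at or below -80% but some replicate above -80%; inactive = mean growth activity above -80%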;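 note: 0% = DMSO wells and -100% = levofloxacin 16 µg/mL wells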
T cruzi growth-2: T. cruzi intracellular proliferation inhibitors, confirmation, cell-based, NIH3T3 host, beta-gal parasite, luminescence, cherry-pick | shares compounds with T cruzi growth-1 | T. cruzi beta-gal in NIH3T3, GalScreen luminescence, 90 h | inhibition, % at 8.35 µM | actives 72% (n = 5,600);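 active = mean replicate inhibition above about 95% and at least 55% of replicates individually reaching it, limit read from the data; inconclusive = only one of the two criteria is met; inactive = neither criterion is met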
T cruzi growth-3: inhibitors of intracellular T. cruzi replication, confirmation, NIH3T3 host cells, beta-gal parasites, cherry-pick, set 2; T. cruzi beta-gal in NIH3T3, GalScreen luminescence, 90 h; shares compounds with T cruzi growth-1; inhibition, % at 2.09 µM; actives 21% (n = 5,600);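 active = mean inhibition above about 95%, with at least 55% of replicates also reaching it, limit read from the data; inconclusive = meets just one of the two conditions; inactive = meets neither condition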;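 note: plate controls were neutral control median for no effect and positive control median for full effect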
NIH3T3 tox: cytotoxicity in mouse NIH/3T3 fibroblasts, confirmation, cytotoxicity control for T. cruzi proliferation inhibitor project, cell-based, cherry-pick, single point. shares compounds with T cruzi growth-1. NIH/3T3 viability, CellTiter-Glo ATP luminescence, 90 h. cytotoxicity (signal decrease), % at 8.35 µM. actives 14% (n = 5,600). AID 651742, 2012;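 active = mean signal decrease across replicates above about 35% based on untreated-well scatter, with enough replicates individually passing, limit read from the data; inconclusive = no rule stated though some were filed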;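 note: 0% = median of neutral control wells and 100% = median of positive control wells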
NIH3T3 tox 2: NIH/3T3 fibroblast cytotoxicity, confirmation, cytotoxicity control, cell-based, cherry-pick, single point, set 2 | inhibition, % at 24.9 µM | actives 56% (n = 5,600) | shares compounds with T cruzi growth-1 | NIH/3T3 viability, CellTiter-Glo ATP luminescence, 90 h | AID 651744, 2012;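 active = mean loss of cell viability signal at or above a set limit, and enough replicates individually reaching it; inconclusive = meets only the mean limit or only the replicate share; inactive = meets neither condition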;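 note: 0% = median of neutral control wells and 100% = median of positive control wells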
An asterisk follows results filed as active; ? = inconclusive; / = no result shown. Rows were chosen to be rich in hits. Some 6.8% of all compounds tested hit in one or more screens of this group.

SMILES	T cruzi growth-1	Pf Dd2 growth	C diff growth	T cruzi growth-2	T cruzi growth-3	NIH3T3 tox	NIH3T3 tox 2
O=S(=O)(Cc1ccccc1)N1CC2(C1)[C@H](c1ccccc1)[C@@H](CO)N2CC1CCOCC1	/	-12	-1	/	/	/	/
COC(=O)[C@@H]1[C@@H](CO)[C@@H]2Cn3c(ccc(-c4ccc(F)cc4)c3=O)[C@@H]2N1C(=O)C1CCC1	114*	/	0	-16	-14	-5	6
O=C(Nc1ccccc1)N[C@H]1CC[C@H](CCNS(=O)(=O)c2cccc(F)c2)O[C@@H]1CO	18	-2	-7	/	/	/	/
O=C(C[C@@H]1C=C[C@H](NC(=O)C2CC2)[C@@H](CO)O1)NCCCN1CCOCC1	/	9	1	/	/	/	/
COc1ccc(NC(=O)N(C)C[C@H]2Oc3cc(-c4ccc(C)cc4)ccc3S(=O)(=O)N([C@@H](C)CO)C[C@H]2C)cc1	106*	-75	0	108*	70	-19	13
COc1cccc(NC(=O)Nc2ccc3c(c2)C(=O)N(C)C[C@H](OC)[C@@H](C)CN[C@H](C)CO3)c1	-9	7	/	/	/	/	/
CC(C)C#Cc1ccc([C@@H]2[C@@H](CO)N3CCCCN(C(=O)NC(C)C)C[C@@H]23)cc1	77	13	-9	/	/	/	/
C[C@@H]1CN([C@H](C)CO)C(=O)c2cccc(NC(=O)c3ccc(-c4nccs4)cc3)c2O[C@@H]1CN(C)Cc1ccc(-c2ccccc2)cc1	36	-65	56	/	/	/	/
C[C@H](O)C#Cc1ccc([C@@H]2[C@@H](CO)N3CCCCN(C(=O)c4ccc(F)cc4)C[C@@H]23)cc1	41	5	0	/	/	/	/
COCCN(C[C@@H]1N[C@@H](CO)[C@@H]1c1ccc(-c2cccc(F)c2)cc1)C(C)=O	105*	2	-9	102*	39	-22	14
C[C@H](CO)N1C[C@H](C)[C@@H](CN(C)C(=O)c2ccccc2F)Oc2cc(C#CCN(C)C)ccc2S1(=O)=O	81	-34	-3	/	/	/	/
COc1ccc(C#Cc2ccc3c(c2)O[C@H](CN(C)C)[C@@H](C)CN([C@H](C)CO)S3(=O)=O)cc1	93	-24	2	/	/	/	/
OC[C@@H]1[C@@H](c2ccc(Br)cc2)[C@H]2CN(Cc3cncnc3)CCCCN12	66	19	3	/	/	/	/
C[C@H](CO)N1C[C@H](C)[C@H](CN(C)S(=O)(=O)c2cccs2)Oc2ncc(C#Cc3cccc(F)c3)cc2C1=O	98*	-39	0	110*	69	2	5
COc1ccc(NC(=O)Nc2ccc3c(c2)[C@H]2C[C@@H](CC(=O)N(C)C)O[C@H](CO)[C@H]2O3)cc1	20	1	-5	/	/	/	/
CCC(=O)N1C[C@H](C)[C@H](OC)CN(C)C(=O)c2cc(NC(=O)c3ccccc3)ccc2OC[C@H]1C	-14	-4	/	/	/	/	/
CO[C@@H]1CN(C)C(=O)c2cc(NS(=O)(=O)c3cccc(C)c3)ccc2OC[C@H](C)NC[C@@H]1C	-3	21	/	/	/	/	/
CN1c2ccc(-c3cccc(C#N)c3)cc2[C@H]2[C@H](CCN2S(=O)(=O)c2ccccc2)[C@H]1CO	101*	5	6	108*	82	19	26*
CC(C)CC#Cc1ccc([C@H]2[C@@H](CO)N3C(=O)CN(C(=O)NC4CCCCC4)C[C@H]23)cc1	/	-39	-11	/	/	/	/
Cc1ccc(S(=O)(=O)Nc2ccc3c(c2)C(=O)N([C@@H](C)CO)C[C@H](C)[C@@H](CN(C)S(=O)(=O)c2cccs2)OCCCC[C@H](C)O3)cc1	/	/	-2	/	/	/	/
COc1ccc2c3c(n(C)c2c1)[C@@H](CO)N(C(C)=O)CC31CN(C(=O)NC(C)C)C1	/	-22	/	/	/	/	/
C[C@@H]1CN([C@H](C)CO)S(=O)(=O)c2ccc(-c3cccc(C#N)c3)cc2O[C@@H]1CN(C)C(=O)c1ccccc1	78	-31	-4	/	/	/	/
C[C@@H]1CN([C@H](C)CO)S(=O)(=O)c2ccc(C3=CCCC3)cc2O[C@H]1CN(C)C(=O)C1CCC1	111*	-43	-2	71	20	20	24*
CCCNC(=O)[C@@H]1[C@@H](CO)[C@@H]2Cn3c(ccc(-c4ccccc4)c3=O)[C@@H]2N1C(=O)C1CCC1	102*	-1	1	16	19	-18	2
C[C@@H]1CCCCO[C@@H](CN(C)Cc2ccc(Cl)c(Cl)c2)[C@@H](C)CN([C@H](C)CO)C(=O)c2cc(NC(=O)CCCCCC(=O)Nc3ccccc3N)ccc2O1	/	-67	-13	/	/	/	/
SMILES	T cruzi growth-1	Pf Dd2 growth	C diff growth	T cruzi growth-2	T cruzi growth-3	NIH3T3 tox	NIH3T3 tox 2
Cc1ccc(S(=O)(=O)N(C)C[C@H]2Oc3c(NC(=O)c4nc5ccccc5s4)cccc3C(=O)N([C@@H](C)CO)C[C@@H]2C)cc1	115*	-66	-2	?	93	10	44*
C[C@H](CO)N1C[C@H](C)[C@H](CN(C)C(=O)c2ccccc2)OCCCC[C@H](C)Oc2ccc(NS(=O)(=O)c3ccc(Cl)cc3)cc2C1=O	101*	32	-8	91	34	-8	6
C[C@H](CO)N1C[C@H](C)[C@H](CN(C)C(=O)Nc2ccc(F)cc2)OCCCC[C@H](C)Oc2ccc(NC(=O)Nc3ccc(C(F)(F)F)cc3)cc2C1=O	98*	10	0	91	109*	19	18
COc1ccccc1-c1ccc2c(c1)O[C@H](CN(C)CC1CCOCC1)[C@@H](C)CN([C@@H](C)CO)S2(=O)=O	/	-36	-1	/	/	/	/
COc1ccc(C(=O)Nc2ccc3c(c2)C(=O)N(C)C[C@H](OC)[C@H](C)CN(C)[C@H](C)CO3)cc1	-39	18	2	/	/	/	/
C[C@H]1CN([C@@H](C)CO)C(=O)Cc2cc(NC(=O)C3CCCCC3)ccc2O[C@@H]1CN(C)Cc1ccc(C(F)(F)F)cc1	88	-11	80	/	/	/	/
COc1ccc(CNC(=O)C[C@H]2CC[C@@H](NS(=O)(=O)c3cccc(OC)c3)[C@H](CO)O2)cc1	/	/	1	/	/	/	/
CC(C)C#Cc1ccc2c(c1)O[C@H](CN(C)Cc1cccnc1)[C@H](C)CN([C@@H](C)CO)S2(=O)=O	104*	-28	0	98*	56	?	65*
COc1ccc(NC(=O)Nc2ccc3c(c2)C(=O)N([C@@H](C)CO)C[C@@H](C)[C@H](CN(C)Cc2ccncc2)OCCCC[C@H](C)O3)cc1	69	-38	8	/	/	/	/
